Laboratory results: PubChem BioAssay (Tox21)
Inconclusive results are not listed. A call without a number means that no potency is given here. Activity calls are given as the source filed them. Calls follow the shape of the full dose curve.

Assay: qHTS assay for small molecules that induce genotoxicity in human embryonic kidney cells expressing luciferase-tagged ATAD5 - cell viability (AID 651634); also: nearly all actives have a fitted effect of over 25% in size
Conditions: HEK293T ATAD5-luc cells viability, CellTiter-Fluor, 15.5 h; series mostly up to 83.3 µM
Excerpt: National Center for Advancing Translational Sciences [NCATS]
NIH Chemical Genomics Center [NCGC]
U.S. Environmental Protection Agency [EPA]
National Institutes of Environmental Health Sciences [NIEHS]
National Toxicology Program [NTP]
U.S. Food and Drug Administration [FDA]
Enhanced Level of Genome Instability Gene 1 (ELG1; human ATAD5) protein levels increase in response to various types of DNA damage. Using a luciferase reporter-gene tagged with ElG1, a cell-based assay [developed by Kyungjae Myung, NHGRI, NIH] was used to measure the induction of ATAD5 in human embryonic kidney cells (HEK293T). So, increase in luciferase activity can be used to identify the compounds that cause genetic stress. In addition to genotoxicity, these cells were also used to test for cytotoxicity by measuring the protease activity within live cells.
Tox21 Assay Protocol Summary:
For cytotoxicity screening, 2,000 cells in 5 uL/well were dispensed into white, solid-bottom 1536-well plates using a Multidrop Combi (Thermo Scientific) dispenser. Following transfer of 23 nL compound or DMSO vehicle by a pin tool, the plates were incubated 15.5 hr at 37C and 5% CO2. 1 ul CellTiter-Fluor reagent (Promega, Madison, WI) was then added to each plate and following 30 min incubation at 37C, fluorescence intensity was quantified on a ViewLux CCD-based plate reader.

Compound | Potency
O=C(CCCCC(=O)Nc1c(I)cc(I)c(C(=O)O)c1I)Nc1c(I)cc(I)c(C(=O)O)c1I | inactive
COS(=O)(=O)O | inactive
CC(C)Nc1ccccc1 | inactive
Cc1ccc(N)cc1S(=O)(=O)O | inactive
O=C1OCCO1 | inactive
CC(C)CO | inactive
CC(C)(CO)C(O)C(=O)NCCCO (stereo not given) | inactive
Fc1ccccc1 | inactive
Nc1nc(-c2ccccc2)c(Br)c(=O)[nH]1 | inactive
[O]=[Mo](=[O])=[O] | inactive
N[C@@H](Cc1ccc(O)cc1)C(=O)O | inactive
O=NN(CCCl)C(=O)NC1CCCCC1 | inactive
CC1=NN(c2ccc(S(=O)(=O)O)cc2)C(=O)C1 | inactive
CC1CC(=O)CC(C)(C)C1 (stereo not given) | inactive
C/C(CC(C)C)=N\O | inactive
CCC(=O)c1c(O)cc(O)cc1O | inactive
CN(C)CCCO[C@@H]1[C@H]2OC(C)(C)O[C@H]2O[C@@H]1C(O)CO (stereo not given in full) | inactive
CC(C)Cn1cnc2c1c(=O)n(C)c(=O)n2C | inactive
CC(C)[C@H]1CC[C@H](C)C[C@@H]1O | inactive
CC(C)=CCC/C(C)=C/COC=O | inactive

Compound | Potency
C/C=C(\C)C(=O)OCCc1ccccc1 | inactive
COP(=O)(O)OP(=O)(O)OC | inactive
CC12CCC(C1)C(C)(C)C2O (stereo not given) | inactive
N#Cc1ccccc1O | inactive
C[Si]1(C)O[Si](C)(C)O[Si](C)(C)O[Si](C)(C)O[Si](C)(C)O1 | inactive
O=C(O)[C@H](O)c1ccccc1 | inactive
C[C@@H](O)C(=O)O | inactive
C=C(C)c1cccc(C(C)(C)N=C=O)c1 | inactive
Cc1ccc(C(C)NC(=O)[C@@H](NC(=O)OC(C)C)C(C)C)cc1 (stereo not given in full) | inactive
CCCCCC(C)O (stereo not given) | inactive
CC(=O)Nc1ccc(OC(=O)c2ccccc2OC(C)=O)cc1 | inactive
COc1cc2c(cc1OC)C(=O)C(CC1CCN(Cc3ccccc3)CC1)C2 (stereo not given) | inactive
C=CCCCCCCCC | inactive
COC(=O)c1cc(Cl)cc(Cl)c1 | inactive
C=CCCCC | inactive
CCCCOC(=O)[C@H](C)O | inactive
CC1CCc2c(N3CCC(O)CC3)c(F)cc3c(=O)c(C(=O)O)cn1c23 (stereo not given) | inactive
CCC(C)OC(C)CC (stereo not given) | inactive
CCCCCCCCCCCCCCCCCCOCCO | inactive
CCC/C=C(\C=O)CC | inactive
